Each structure is given as a SMILES string. The panel holds about 79,000 compounds, 15% with a hit somewhere; the sample as a whole holds those more often. Unmarked numbers belong to inactive results. Rule as the data show it: active = growth inhibition above about 70%; inactive = the rest.

The assay can be described thus: NCI Yeast Anticancer Drug Screen. Data for the sgs1 mgt1 strain (AID 161).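 Also: 0% = growth of cultures given vehicle only.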 To be noted: S. cerevisiae sgs1 mgt1 strain, at 50.0 µM, hits give high values. The method, boiled down: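 Mutant yeast exposed to compound; growth scored against vehicle-only wells.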
With `O=C1OC(=O)c2ccccc21`, the growth inhibition is -11.4%.

Regarding `CSc1nsc(SC)c1C(N)=O`, the growth inhibition was 15.3%.

For the molecule `ClCC1CCCO1` (configuration not stated), the growth inhibition was 31.1%. The value for `C=CC(=O)OCCCS(=O)(=O)[O-].C=CC(=O)OCCCS(=O)(=O)[O-].NC1CCCCC1N.[Pt+4]` was -4.25%; that for `NCc1c(Cl)c(Cl)c(Cl)c(CN)c1Cl` was 14.1%. The figure for `O=C1c2ccccc2C(=O)c2c1cccc2S(=O)(=O)Nc1ccccc1` is 11.2%; for `COC(=O)c1nc[nH]c1C(=O)OC` it is 15.8%; for `O=C1c2ccccc2C(=O)N1c1ccc(C(F)(F)F)cc1[N+](=O)[O-]` it is 19.7%. On to `COc1ccccc1C(=O)O`, for which the growth inhibition is -9.4%. `CC(C)=NNC(=O)c1ccccc1O`: the growth inhibition is 3.5%. The figure for `COC1/C=C/OC2(C)Oc3c(C)c(O)c4c(O)c(c(C5SCCS5)c(O)c4c3C2=O)NC(=O)/C(C)=C\C=C\C(C)C(O)C(C)C(O)C(C)C(O)C1C` (configuration not stated) is -10.8%.

Take `CCCCCC1NC(C)(C)CO1` (configuration not stated): the growth inhibition is -0.85%.

Turning to `CN(/N=C\c1ccc([N+](=O)[O-])cc1)C(=O)c1ccccc1`, the growth inhibition was 14.6%. The figure for `Cc1cn(C2CC3OP(=O)(OCc4ccccc4)OCC3O2)c(=O)[nH]c1=O` (configuration not stated) is 16.1%; for `N#CC(C#N)=CNC(=S)Nc1ccc(S(=O)(=O)Nc2nccs2)cc1` it is -13.4%; for `CCOc1ccccc1NC(=O)CC1Sc2ccccc2NC1=O` (configuration not stated) it is 15.3%. Consider `Cc1cc(Cl)c(Cl)cc1NC(=O)c1c(Br)c(Br)c(Br)c(Br)c1C(=O)O`, for which the growth inhibition was 8%.
